Screening data from PubChem BioAssay.
FMDV RLuc = FMDV antiviral activity by Renilla signal. FMDV replicon cells, Renilla luciferase signal. Potency, µM (series often up to 57.5 µM), for inactives: at the highest dose activity change, negative = inhibition, actives largely listed as inhibitors. 0.32% of 120,000 active. AID 1745857; also: nearly all actives have a fitted effect of over 55% in size
FMDV antiviral = shows antiviral activity against foot and mouth disease virus; FMDV antiviral cell assay, firefly luciferase signal; 0.23% of 120,000 active; Potency, µM (titrated, usually from 57.5 µM), inactives show top-dose activity change, negative = inhibition, usual class: inhibitors; AID 1745856; also: nearly all actives have a fitted effect of over 60% in size
An asterisk follows results filed as active; ? = inconclusive; [ ] = remark or other dose. Rows were chosen to be rich in hits. Some 0.4% of all compounds tested hit in one or more screens of this group. Calls follow the shape of the full dose curve. % is scaled to controls: 0 for no effect and ±100 for the full control effect; potency is read from the fitted curve at half-maximal effect.

SMILES | FMDV RLuc | FMDV antiviral
CC(=O)c1c(C)[nH]c(C(=O)OC(C)c2nnc(-c3cccc(C)c3)o2)c1C (stereo not given) | 0% | -27%
Cn1nc(CC(=O)Nc2ccc(Cl)cc2Cl)c2ccccc2c1=O | 3.2µM* | ?
CCc1nc(NCc2ccncc2)c(C#N)c2c1CCCC2 | ? | 7.1µM*
CCc1noc(C(C)N2CCC(c3nc4ccccc4o3)CC2)n1 (stereo not given) | -3% | 55%
O=C(Nc1nc(-c2ccncc2)cs1)c1ccc(S(=O)(=O)N2CCCCC2)cc1 | -11% | 5%
CCOC(=O)c1noc2nc(C)n(Cc3nc(-c4ccc(OC)c(OC)c4)oc3C)c(=O)c12 | 1% | 1%
CCOc1ccc(C(=O)Nc2ccc3oc(-c4ccncc4)nc3c2)cc1Br | 6.3µM* | ?
CC1OC(OC2CCC3(C=O)[C@H]4CCC5(C)C(C6=CC(=O)OC6)CCC5(O)[C@@H]4CCC3(O)C2)CC2OC(C)(C)OC12 (stereo not given in full) | 1.3µM* | 1µM*
Cc1nc2sccn2c1-c1csc(Nc2cccc(Cl)c2C)n1 | 35µM* | ?
CCCOc1ccc(C(=O)Nc2ccc(NC(=O)c3ccc(Br)cc3)cc2)cc1 | -8% | 7%
CCOc1cc(CNCc2ccco2)ccc1OCc1ccccc1 | ? | -22%
CCn1c(SCC(=O)c2ccc[nH]2)nnc1-c1ccccc1 | 4% | 154%
Cc1csc(NC(=O)c2ccc(Oc3ccc(Br)cc3)nc2)n1 | 13µM* | ?
Cc1ccc(CN(C)Cc2cc(=O)oc3ccc(C)cc23)cc1 | 0% | 7%
COc1ccc(-c2nn3c(=O)cc(CNC(=O)c4ccc(C(C)(C)C)cc4)nc3s2)cc1 | -7% | 0%
CCc1c(C)sc(NC(=O)c2c(F)c(F)c(F)c(F)c2F)c1C#N | -8% | -7%
O=C(O)c1cc(NCc2ccc(OCc3ccccc3)cc2)ccc1N1CCOCC1 | 28µM* | ?
O=C(Nc1ccc(C(F)(F)F)cc1)C1CCN(c2nc3ccccc3o2)CC1 | ? | -24%
O=C(O)c1ccc(/C=C/c2nc3cc(Cl)ccc3o2)cc1 | 4% | 67%
CCC(Oc1ccc(F)cc1)C(=O)Nc1nc(-c2ccc(F)cc2)ns1 (stereo not given) | ? | 25µM*
N#Cc1nc(-c2ccco2)oc1N1CCN(C(=O)c2ccc(Cl)cc2)CC1 | 4% | 12%
O=[N+]([O-])c1ccc(/C=C/c2ccccc2)cc1 | 8% | 31%
Nc1nccnc1C(=O)NCc1ccc(O)cc1 | 18% | 13%
COc1cc(C=O)ccc1O | 2% | -1%
O=C(Nc1ccncc1)c1cccc(OCc2ccc(F)cc2)c1 | 6.3µM* | ?
SMILES | FMDV RLuc | FMDV antiviral
O=Cc1cccn1-c1cccc(F)c1 | 37% | 35%
O=C(O)COc1ccccc1/C=N/O | 4% | 5%
N#Cc1nc(-c2ccco2)oc1N1CCN(C(=O)c2ccccc2Cl)CC1 | 0% | -8%
Cc1ccnc(NC(=O)Cc2nc(-c3ccccc3)oc2C)c1 | 329% | 461%
C[C@H]1O[C@@H](O[C@H]2[C@@H](O)C[C@H](O[C@H]3[C@@H](O)C[C@H](O[C@H]4CC[C@@]5(C)[C@H](CC[C@@H]6[C@@H]5CC[C@]5(C)[C@@H](C7=CC(=O)OC7)CC[C@]65O)C4)O[C@@H]3C)O[C@@H]2C)C[C@H](O)[C@@H]1O | -74% | ?
CSCc1ccc(C(=O)Nc2ccccc2F)o1 | -7% | 167%
O=C(O)c1ccc(CNCc2cccc3ccccc23)cc1 | 3% | 4%
Cc1cnc(NC(=O)CCc2ncc(-c3ccc(C)c(C)c3)o2)s1 | -8% | 0%
CCCCc1ccc(NC(=O)COc2cccc3c(=O)n(C)ccc23)cc1 | 8.9µM* | ?
CCN(CC)S(=O)(=O)c1cc(-c2onc(C)c2C)ccc1OC | 101% | -9%
CCN1C(=O)c2ccccc2Sc2ccc(NC(=O)Cc3ccc(OC)c(OC)c3)cc21 | -7% | -3%
CCOc1ccc(C(=O)Nc2nc(C)cs2)cc1OC | 4% | 1%
CCn1c(SCC(=O)NCc2ccc(OC)c(OC)c2)nnc1-c1cccs1 | -7% | -2%
Cc1cc(N2CCCC2)nc(Nc2ccc(NC(=O)Nc3ccc(Cl)cc3)cc2)n1 | 13% | 48%
CCC(C(=O)Nc1cccc(C(C)=O)c1)n1c(=O)c(-c2ccccc2NC(C)=O)nc2ccccc21 (stereo not given) | 13% | -1%
O=C(Nc1ccc(OC2CCCC2)cc1)c1ccncc1 | 5µM* | -25%
CCOc1ccc(-c2cc(C(=O)O)c3ccccc3n2)cc1OCC | 20µM* | -10%
CCS(=O)(=O)c1ccccc1C(=O)N1CCN(c2nc3ccccc3s2)CC1 | -4% | 11µM*
CCN(CC)C(=O)c1cc(-c2ccc(Cl)cc2)nc2ccccc12 | 0% | -2%
O=C(CSc1nc(-c2ccccc2)cs1)C12CC3CC(CC(C3)C1)C2 | 15% | 93%
COc1ccc(C(=O)CSc2nnc(C(NC(=O)c3ccc(OC)cc3)C(C)C)n2C)cc1 (stereo not given) | -3% | -2%
CCC1CN(C(=O)N2CCC(C(=O)N3CCN(c4cccc(C)c4C)CC3)CC2)c2ccccc2O1 (stereo not given) | 28µM* | ?
O=C(N/N=C/C=C/c1ccccc1)c1csc2ccccc12 | -7%[1.06 µM] | 0%
O=C(CSc1cnc2ccccc2n1)c1ccc2c(c1)OCCO2 | 0% | 13%
CCCCOC(=O)c1ccc(NC(=O)c2cc(=O)c3ccccc3o2)cc1 | -5% | -19%
COc1ccc(-n2ccnc(NCCc3ccccc3)c2=O)cc1OC | 5% | -2%
O=C(Nc1ccnn1Cc1cccs1)c1ccc(S(=O)(=O)N2CCCC2)cc1 | ? | 14µM*
Cn1nc(C(=O)NCC(c2cccs2)N2CCCC2)c2ccccc2c1=O (stereo not given) | -5% | 10%
CN1CCN(c2ccc(C#N)cc2)CC1 | 13%[1.06 µM] | 2.8µM*
CCN1/C(=C/C=C/c2sc3ccccc3[n+]2CC)Sc2ccccc21 | ? | 3.2µM*
